CF NFkB inh: cystic fibrosis NF-kB activation inhibition; inhibition, % at 5 µM; AID 588850; 0.86% of 360,000 active; KKLEB NF-kB-GFP reporter, PAF-induced, GFP fluorescence overnight;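 active = at least 50% inhibition at 5 µM, scaled per plate between neutral and stimulator controls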;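 note: PAF is a Pseudomonas aeruginosa culture filtrate used as stimulus; plate controls were PAF-stimulated DMSO wells for no effect and unstimulated DMSO wells for full effect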
PAX8 reporter: PAX8 transcriptional activity inhibition; 1.2% of 360,000 active; inhibition, % at 12.6 µM; RMG-I TPO-luciferase reporter, SteadyGlo, 24 h;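 active = mean replicate inhibition at least 60% with every replicate also reaching 60%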;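 note: luciferase light reporting Pax8 driven TPO promoter activity; plate controls were median of neutral control wells for no effect and mitoxantrone controls for full effect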
KKLEB tox: counter-screen for CF NF-kB inhibitors: cytotoxicity; KKLEB CF airway cells viability, ATPlite luminescence, overnight; stronger effect = lower value; cells stimulated with P. aeruginosa culture filtrate; activity change (cytotoxicity), % at 5 µM; 0.36% of 360,000 active;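 active = corrected activity change at or below -50% at 5 µM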
HIF-2a inh: inhibitors of HIF-2a; 786-0 RCC cells HIF-2a reporter, luciferase luminescence, overnight; inhibition, % at 18.8 µM; 0.72% of 360,000 active; AID 624352;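 active = inhibition of the luminescence signal of 40% or more relative to plate controls, in a single-dose primary screen at 18.75 µM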
EWS-Fli inh: EWS/Fli transcriptional activity inhibition; 0.67% of 350,000 active; A673 NR0B1-luciferase reporter, viability-normalised; AID 651661; inhibition, % at 12.6 µM;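 active = mean inhibition of at least 50% after viability correction, with every replicate also passing that limit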;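 note: firefly luciferase signal divided by Alamar Blue viability fluorescence both relative to DMSO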
Mdm2-MdmX confirm: Mdm2/MdmX (human) interaction inhibition, confirmed | 99% of 740 active | shares compounds with HIF-2a inh | AID 504601 | SaOS-2 split-luciferase Mdm2/MdmX complementation, luminescence | inhibition, % at 8 µM;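 active = mean inhibition of the luminescence signal across two replicates at or above 26 percent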
HIF-2a inh conf: confirmation of HIF-2a inhibitors | 56% of 1,800 active | inhibition, % at 18.8 µM | 786-0 RCC cells, HIF-2a luciferase reporter luminescence, overnight | shares compounds with HIF-2a inh;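 active = mean inhibition across four replicates of at least 40 percent at the single tested concentration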
HIF-1a counter: HIF-1a inhibition counter-screen for HIF-2a hits. shares compounds with HIF-2a inh. MiaPaCa-2 HIF-1a luciferase reporter, desferoxamine, overnight. inhibition, % at 18.8 µM. 72% of 1,800 active. AID 651589;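 active = mean inhibition of the reporter signal across four replicates at the single tested dose of 50% or more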
Starred values were filed as active, the others as inactive; ? = inconclusive; . = no result shown. Only some compounds are listed: those with a hit (about 2.1% of all), similar ones and a draw of the others.

SMILES	CF NFkB inh	PAX8 reporter	KKLEB tox	HIF-2a inh	EWS-Fli inh	HIF-2a inh conf	HIF-1a counter	others
COc1ccccc1S(=O)(=O)N(C)C[C@@H]1OCc2ccccc2-c2c(n(C)c3ccccc23)C(=O)N([C@@H](C)CO)C[C@@H]1C	.	18.2	.	.	4.0	.	.
CO[C@@H]1CN(C)C(=O)c2ccc(NC(=O)NC(C)C)cc2OC[C@@H](C)N(Cc2cncnc2)C[C@H]1C	.	.	.	.	3.5	.	.
COc1cc(CN2CC3(CCN(C(=O)CN4CCOCC4)CC3)c3c(n(C)c4cc(OC)ccc34)[C@H]2CO)cc(OC)c1	.	.	.	.	-1.9	.	.
Cc1nc(SC(C)C(=O)NCC2CCCO2)c2cc(-c3ccccc3)sc2n1 (stereo not given)	-24.1	15.8	3.1	-188.4	-64.5	.	.	Mdm2-MdmX confirm=101.0*
CC(C)(C)c1ccc(/C=C(\c2nc3ccccc3[nH]2)S(=O)(=O)c2ccccc2)cc1	94.5*	.	-70.3*	95.1*	.	97.1*	107.8*	Mdm2-MdmX confirm=102.7*
CC(=O)N(c1ccc(Cl)cc1)c1cn(C(C)=O)c2ccccc12	6.5	12.7	5.1	12.6	5.6	.	.
O=C(NC(=S)Nc1ccc(CN2CCOCC2)cc1)c1ccc([N+](=O)[O-])cc1	-8.7	-13.8	3.9	15.4	-5.2	.	.
C[C@H](NC(=O)c1ccco1)C(=O)Nc1ccc2c(c1)OCO2	-26.8	1.3	19.6	6.2	0.6	.	.
Cc1cccc(NC(=O)c2ccc(Cl)c(S(=O)(=O)N3CCc4ccccc43)c2)n1	-1.7	31.1	11.6	0.1	-6.0	.	.
O=C(c1ccccc1)c1nn(-c2ccc(Cl)cc2)c(=O)cc1C(F)(F)F	-4.1	.	-15.2	46.3*	.	-1.7	106.8*	Mdm2-MdmX confirm=103.0*
CCc1ccc(NC(=O)COc2ccc(/C=C(/C#N)c3nc4ccccc4[nH]3)cc2OC)cc1	1.7	-15.4	-4.2	-0.5	-4.2	.	.	Mdm2-MdmX confirm=89.0*
Cn1ncc2c(O/N=C(\N)c3ccc(C(F)(F)F)cc3)ncnc21	7.1	91.5*	-1.5	93.9*	68.3*	-13.2	-51.4
COCCn1c(C)cc(C2=NNC(=Nc3ccccc3F)SC2)c1C	0.4	.	-4.0	77.9*	.	34.0	71.3*	Mdm2-MdmX confirm=80.0*
CCOC(=O)c1cccc(COC(=O)c2cccc(-c3nnc(-c4ccccc4)o3)c2)c1	7.0	-47.7	-2.1	46.9*	.	51.2*	-65.2
C[C@H](CO)N1C[C@H](C)[C@@H](CN(C)C(=O)Nc2ccc(F)cc2)Oc2c(NC(=O)NC3CCCCC3)cccc2C1=O	.	-1.0	.	.	-7.4	.	.
O=C1Nc2ccccc2C1=Nc1ccc(Cl)cc1	19.4	2.5	7.3	15.4	37.0	.	.
Cc1ccc(-c2cnc(C3CC3)o2)cc1S(=O)(=O)Nc1ccccc1	20.1	.	7.0	3.4	.	.	.
CCC(=O)N1CC(=O)N2[C@@H](CO)[C@H](c3ccc(C#Cc4cccc(OC)c4)cc3)[C@@H]2C1	.	-27.5	.	.	-9.1	.	.
Cc1noc(C)c1NC(=O)N(C)C[C@H]1Oc2ccc(NS(=O)(=O)c3ccc(F)cc3)cc2CC(=O)N([C@@H](C)CO)C[C@@H]1C	.	.	.	.	-21.7	.	.
CCOc1ccc(OCc2cccc(C(=O)N3CCOCC3)c2)cc1	14.8	.	-10.9	64.7*	.	76.6*	-104.3
C[C@@H]1CN([C@H](C)CO)C(=O)c2cc(NC(=O)CCN3CCOCC3)ccc2O[C@@H]1CN(C)Cc1ccc(C(=O)Nc2ccccc2N)cc1	.	.	.	.	19.3	.	.
CCC(=O)N1CCN(c2ccc(NC(=O)c3ccc([N+](=O)[O-])o3)cc2Cl)CC1	86.2*	99.0*	-58.0*	93.7*	?	51.2*	90.1*
O=C(Nc1ccc(NC(=O)c2ccc([N+](=O)[O-])o2)cc1Cl)c1ccco1	44.5	32.8	1.8	5.8	-48.2	.	.
Cc1c(/C(O)=C2/C(=O)C(=O)N(Cc3cccnc3)C2c2ccccn2)cnn1-c1ccccc1 (stereo not given)	4.3	10.0	3.0	67.2*	27.4	52.1*	55.6*
CCN(CC)c1ccc2c(c1)oc(=O)c1c(Cl)cc(=O)oc12	8.4	.	-34.2	92.8*	.	.	.	Mdm2-MdmX confirm=103.2*
C[C@H](O)C#Cc1cnc2c(c1)C(=O)N([C@@H](C)CO)C[C@H](C)[C@H](CN(C)C(=O)Nc1ccc(F)cc1)O2	.	.	.	.	-1.2	.	.
CCCC#Cc1ccc2c(c1)[C@@H]1[C@@H](CCN1S(=O)(=O)c1ccc(F)cc1)[C@@H](CO)N2C	.	9.1	.	.	13.7	.	.

Screening results (PubChem BioAssay)
